Measurements published in the supplement of paper PMC8728848.
The full list was thinned out, with the strongest signals kept by preference.

Columns and labels:
Experiment in all cases: glycan array binding signal (z-score within array); higher = stronger binding
Conditions in all cases: glycan notation: IUPAC condensed, linker removed; mutation: F63H
[1] = target: Fuc(a1-2)Gal(b1-3)GalNAc
Procedure, shortened: (§1)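 Columns mapping to the same glycan were averaged after glycan names were converted to IUPAC-condensed notation. The data come from 3228 arrays in the Consortium for Functional Glycomics database, limited to those with an available protein sequence. Binding is reported as a within-array Z-score averaged across arrays of one protein sequence and across linkers.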

[2] = target: Fuc(a1-2)Gal(b1-3)GalNAc(b1-3)Gal(a1-4)Gal(b1-4)Glc
Procedure, shortened: as §1

[3] = target: Fuc(a1-2)Gal(b1-3)GlcNAc(b1-3)Gal(b1-4)Glc
Procedure, shortened: as §1

[4] = target: Fuc(a1-2)Gal(b1-3)GlcNAc(b1-3)[Neu5Ac(a2-6)Gal(b1-4)GlcNAc(b1-6)]Gal(b1-4)Glc
Procedure, shortened: as §1

[5] = target: Fuc(a1-2)Gal(b1-4)GlcNAc(b1-3)Gal(b1-4)GlcNAc(b1-3)Gal(b1-4)GlcNAc
Procedure, shortened: as §1

[6] = target: Fuc(a1-2)[GalNAc(b1-3)]Gal
Procedure, shortened: as §1

[7] = target: Fuc(a1-3)GlcNAc
Procedure, shortened: as §1

[8] = target: Fuc(a1-3)[GalNAc(b1-4)]GlcNAc6S
Procedure, shortened: as §1

[9] = target: Gal(a1-3)Gal
Procedure, shortened: as §1

[10] = target: Gal(a1-3)Gal(b1-4)GlcNAc
Procedure, shortened: as §1

[11] = target: Gal(a1-3)Gal(b1-4)GlcNAc(b1-6)GalNAc
Procedure, shortened: as §1

[12] = target: Gal(a1-4)Gal(b1-4)GlcNAc(b1-2)Man(a1-3)[Gal(a1-4)Gal(b1-4)GlcNAc(b1-2)Man(a1-6)]Man(b1-4)GlcNAc(b1-4)GlcNAc
Procedure, shortened: as §1

[13] = target: Gal(b1-3)Gal(b1-4)GlcNAc
Procedure, shortened: as §1

[14] = target: Gal(b1-3)GalNAc
Procedure, shortened: as §1

[15] = target: Gal(b1-3)GalNAc(a1-3)[Fuc(a1-2)]Gal(b1-4)Glc
Procedure, shortened: as §1

[16] = target: Gal(b1-3)GalNAc(a1-3)[Fuc(a1-2)]Gal(b1-4)GlcNAc
Procedure, shortened: as §1

[17] = target: Gal(b1-3)GalNAc(b1-4)Gal(b1-4)Glc
Procedure, shortened: as §1

[18] = target: Gal(b1-3)GlcNAc(a1-3)Gal(b1-4)GlcNAc
Procedure, shortened: as §1

[19] = target: Gal(b1-3)GlcNAc(b1-3)Gal(b1-4)GlcNAc(b1-3)Gal(b1-4)GlcNAc(b1-2)[Gal(b1-3)GlcNAc(b1-3)Gal(b1-4)GlcNAc(b1-3)Gal(b1-4)GlcNAc(b1-6)]Man(a1-6)[Gal(b1-3)GlcNAc(b1-3)Gal(b1-4)GlcNAc(b1-3)Gal(b1-4)GlcNAc(b1-2)Man(a1-3)]Man(b1-4)GlcNAc(b1-4)[Fuc(a1-6)]GlcNAc
Procedure, shortened: as §1

[20] = target: Gal(b1-3)GlcNAc(b1-6)GalNAc
Procedure, shortened: as §1

[21] = target: Gal(b1-4)GlcNAc(b1-2)Man(a1-3)[Gal(b1-4)GlcNAc(b1-2)Man(a1-6)][Gal(b1-4)GlcNAc(b1-4)]Man(b1-4)GlcNAc(b1-4)[Fuc(a1-6)]GlcNAc
Procedure, shortened: as §1

[22] = target: Gal(b1-4)GlcNAc(b1-2)Man(a1-6)[GlcNAc(b1-2)Man(a1-3)]Man(b1-4)GlcNAc(b1-4)GlcNAc
Procedure, shortened: as §1

[23] = target: Gal(b1-4)GlcNAc(b1-2)[Gal(b1-4)GlcNAc(b1-6)]Man(a1-6)[GlcNAc(b1-4)][Gal(b1-4)GlcNAc(b1-2)Man(a1-3)]Man(b1-4)GlcNAc(b1-4)GlcNAc
Procedure, shortened: as §1

[24] = target: Gal(b1-4)GlcNAc(b1-2)[Gal(b1-4)GlcNAc(b1-6)]Man(a1-6)[GlcNAc(b1-4)][Gal(b1-4)GlcNAc(b1-2)[Gal(b1-4)GlcNAc(b1-4)]Man(a1-3)]Man(b1-4)GlcNAc(b1-4)[Fuc(a1-6)]GlcNAc
Procedure, shortened: as §1

[25] = target: Gal(b1-4)GlcNAc(b1-3)Gal(b1-4)GlcNAc(b1-3)Gal(b1-4)GlcNAc(b1-2)Man(a1-3)[Gal(b1-4)GlcNAc(b1-3)Gal(b1-4)GlcNAc(b1-3)Gal(b1-4)GlcNAc(b1-2)Man(a1-6)]Man(b1-4)GlcNAc(b1-4)[Fuc(a1-6)]GlcNAc
Procedure, shortened: as §1

[26] = target: Gal(b1-4)GlcNAc(b1-3)Gal(b1-4)GlcNAc(b1-3)Gal(b1-4)GlcNAc(b1-3)Gal(b1-4)GlcNAc(b1-3)Gal(b1-4)GlcNAc(b1-2)Man(a1-3)[Gal(b1-4)GlcNAc(b1-3)Gal(b1-4)GlcNAc(b1-3)Gal(b1-4)GlcNAc(b1-3)Gal(b1-4)GlcNAc(b1-3)Gal(b1-4)GlcNAc(b1-2)Man(a1-6)]Man(b1-4)GlcNAc(b1-4)[Fuc(a1-6)]GlcNAc
Procedure, shortened: as §1

[27] = target: Gal(b1-4)GlcNAc(b1-3)Gal(b1-4)GlcNAc(b1-3)Gal(b1-4)GlcNAc(b1-3)Gal(b1-4)GlcNAc(b1-3)Gal(b1-4)GlcNAc(b1-3)Gal(b1-4)GlcNAc(b1-2)Man(a1-3)[Gal(b1-4)GlcNAc(b1-3)Gal(b1-4)GlcNAc(b1-3)Gal(b1-4)GlcNAc(b1-3)Gal(b1-4)GlcNAc(b1-3)Gal(b1-4)GlcNAc(b1-3)Gal(b1-4)GlcNAc(b1-2)Man(a1-6)]Man(b1-4)GlcNAc(b1-4)GlcNAc
Procedure, shortened: as §1

[28] = target: Gal(b1-4)GlcNAc(b1-3)Gal(b1-4)GlcNAc(b1-3)GalNAc
Procedure, shortened: as §1

[29] = target: Gal(b1-4)GlcNAc(b1-3)Gal(b1-4)GlcNAc(b1-3)[Gal(b1-4)GlcNAc(b1-3)Gal(b1-4)GlcNAc(b1-6)]GalNAc
Procedure, shortened: as §1

[30] = target: Gal(b1-4)GlcNAc(b1-3)GalNAc
Procedure, shortened: as §1

B1: AAL (Agrocybe aegerita), Q6WY08 (protein)
chain: MQGVNIYNISAGTSVDLAAPVTTGDIVTFFSSALNLNAGAGNPNNTTLNLFAENGAYLLHIAHRLQENVIIFNSRQPDGPWLVEQRVSDVANQFAGIDGKAMVTVFDHGDKYQVVINEKTVIQYTKQISGLTLSLSYNATEETSIFSTVVEAVTYTGLALEHHHHHH
**Q.** Which “glycan array binding signal (z-score)” value [1] does the source give for B1 here?
**A.** -0.198

**Q.** What about the “glycan array binding signal (z-score)” value [2] of the same binder?
**A.** -0.075

**Q.** And the “glycan array binding signal (z-score)” value [3]?
**A.** -0.394

**Q.** What about the “glycan array binding signal (z-score)” value [4] of the same binder?
**A.** 0.013

**Q.** And the “glycan array binding signal (z-score)” value [5]?
**A.** -0.151

**Q.** What about the “glycan array binding signal (z-score)” value [6] of the same binder?
**A.** -0.544

**Q.** What about the “glycan array binding signal (z-score)” value [7] of the same binder?
**A.** -0.394

**Q.** And the “glycan array binding signal (z-score)” value [8]?
**A.** -0.005

**Q.** What about the “glycan array binding signal (z-score)” value [9] of the same binder?
**A.** -0.04

**Q.** What about the “glycan array binding signal (z-score)” value [10] of the same binder?
**A.** -0.342

**Q.** What about the “glycan array binding signal (z-score)” value [11] of the same binder?
**A.** -0.072

**Q.** What about the “glycan array binding signal (z-score)” value [12] of the same binder?
**A.** 0.969

**Q.** What about the “glycan array binding signal (z-score)” value [13] of the same binder?
**A.** -0.287

**Q.** And the “glycan array binding signal (z-score)” value [14]?
**A.** -0.177

**Q.** What about the “glycan array binding signal (z-score)” value [15] of the same binder?
**A.** -0.298

**Q.** What about the “glycan array binding signal (z-score)” value [16] of the same binder?
**A.** -0.341

**Q.** What about the “glycan array binding signal (z-score)” value [17] of the same binder?
**A.** -0.435

**Q.** And the “glycan array binding signal (z-score)” value [18]?
**A.** 0.927

**Q.** What about the “glycan array binding signal (z-score)” value [19] of the same binder?
**A.** 0.029

**Q.** What about the “glycan array binding signal (z-score)” value [20] of the same binder?
**A.** 0.316

**Q.** What about the “glycan array binding signal (z-score)” value [21] of the same binder?
**A.** -0.332

**Q.** And the “glycan array binding signal (z-score)” value [22]?
**A.** -0.263

**Q.** What about the “glycan array binding signal (z-score)” value [23] of the same binder?
**A.** 4.37

**Q.** What about the “glycan array binding signal (z-score)” value [24] of the same binder?
**A.** -0.265

**Q.** And the “glycan array binding signal (z-score)” value [25]?
**A.** 1.22

**Q.** And the “glycan array binding signal (z-score)” value [26]?
**A.** -0.033

**Q.** And the “glycan array binding signal (z-score)” value [27]?
**A.** 0.376

**Q.** And the “glycan array binding signal (z-score)” value [28]?
**A.** -0.163

**Q.** What about the “glycan array binding signal (z-score)” value [29] of the same binder?
**A.** 0.226

**Q.** And the “glycan array binding signal (z-score)” value [30]?
**A.** -0.105
